From article PMC4336329 (PLoS ONE, 2015)
Out of some 310,000 compounds screened, about 14,000 (4.5%) showed an effect of 50% or more. Effects have a minus sign here. The sample as a whole holds a higher share of strong results than the screen did.

target: human ether-à-go-go-related gene (hERG) potassium channel (human, UniProt Q12809); assay: primary screen, population patch clamp on CHO cells stably expressing hERG; higher = less effect of the substance
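Note: peak tail current of the secondary pulse compared with the same well before compound.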

human ether-à-go-go-related gene (hERG) potassium channel, sequence (Q12809 whole entry, looked up): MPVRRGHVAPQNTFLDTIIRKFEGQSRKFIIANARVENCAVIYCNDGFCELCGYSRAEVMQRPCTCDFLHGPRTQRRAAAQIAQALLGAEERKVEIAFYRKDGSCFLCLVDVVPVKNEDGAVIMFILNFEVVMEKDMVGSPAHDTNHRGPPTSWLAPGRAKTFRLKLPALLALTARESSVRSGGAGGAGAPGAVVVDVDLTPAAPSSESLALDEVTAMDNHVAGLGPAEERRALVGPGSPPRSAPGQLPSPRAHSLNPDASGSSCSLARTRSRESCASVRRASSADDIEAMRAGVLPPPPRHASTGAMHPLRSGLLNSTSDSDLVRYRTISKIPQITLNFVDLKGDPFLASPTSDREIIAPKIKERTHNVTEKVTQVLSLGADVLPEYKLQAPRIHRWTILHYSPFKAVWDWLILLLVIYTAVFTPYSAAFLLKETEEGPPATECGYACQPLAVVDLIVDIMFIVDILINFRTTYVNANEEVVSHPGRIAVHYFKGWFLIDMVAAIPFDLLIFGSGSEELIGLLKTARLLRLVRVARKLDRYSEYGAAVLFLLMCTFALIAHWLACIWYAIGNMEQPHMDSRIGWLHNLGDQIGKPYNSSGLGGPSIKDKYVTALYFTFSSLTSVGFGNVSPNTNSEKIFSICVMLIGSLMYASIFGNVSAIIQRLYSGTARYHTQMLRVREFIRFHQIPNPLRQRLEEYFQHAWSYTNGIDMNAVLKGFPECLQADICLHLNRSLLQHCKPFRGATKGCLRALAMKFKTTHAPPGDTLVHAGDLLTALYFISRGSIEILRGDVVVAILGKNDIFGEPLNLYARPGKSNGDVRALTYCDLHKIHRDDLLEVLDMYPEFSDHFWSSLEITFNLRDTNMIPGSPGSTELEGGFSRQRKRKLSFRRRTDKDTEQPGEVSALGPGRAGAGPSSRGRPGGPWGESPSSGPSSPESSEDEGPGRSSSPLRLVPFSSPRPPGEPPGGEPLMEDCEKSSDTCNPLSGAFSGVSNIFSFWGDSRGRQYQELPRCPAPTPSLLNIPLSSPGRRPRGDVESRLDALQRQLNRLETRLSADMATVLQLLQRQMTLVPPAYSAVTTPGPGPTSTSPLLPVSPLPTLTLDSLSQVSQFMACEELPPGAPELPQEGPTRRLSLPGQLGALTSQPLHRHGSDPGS

SMILES | hERG current change (%, negative = inhibition) at 10uM [%]
COc1ccc(S(=O)(=O)N2CCN(CCC(=O)Nc3ccccc3F)CC2)cc1 | -0.0172
O=C(CCc1nnc(CCCCc2ccccc2)o1)N1CCN(CCO)CC1 | -0.0459
O=C(NCCN1CCOCC1)c1ccc(Cl)c(S(=O)(=O)N2CCCC2)c1 | -0.109
O=C(O)c1cc(-c2cccs2)[nH]n1 | 15.5
O=C(N/C(=C/C=C/c1ccccc1)C(=O)N1CCOCC1)c1ccccc1Cl | -16.6
CCCN(CCC)CCCNC(=O)CN1C(=O)CSc2ccc(S(=O)(=O)N3CCOCC3)cc21 | 20.2
CCOc1ccc(N(CC(=O)NC2CCCC2)C(=O)CCC(=O)Nc2nc(C)cs2)cc1 | -28.8
O=C(CNC(=O)c1ccccc1Cl)OC1CCOC1=O (centres unmarked) | 13.5
COc1cc(O)c(C(CC(=O)N2CCCCC2)c2ccc3c(c2)OCO3)c(OC)c1 (centres unmarked) | 5.41
NC(=O)Cn1cnc(-c2ccccc2)c1 | 9.58
O=C1CCc2ccccc2N1 | 16.5
CCOc1cccc(CN2CCC(n3nccc3NC(=O)CCCc3ccccc3)CC2)c1 | -27.5
Cc1cccc(OCC(=O)N2CCN(C(=O)c3ccc([N+](=O)[O-])cc3)CC2)c1 | -68.8
COc1ccc(CC(C)N2CCN(c3ccccc3OC)CC2)cc1OC (centres unmarked) | -62.1
COc1cccc(NC(=O)CN(C)C(=O)c2cc(S(=O)(=O)N3CCCCCC3)ccc2OC)c1 | -50.9
Cc1cc(C(=O)Nc2nc3ccc(Cl)cc3s2)nn1C | 5.89
CCCn1c(N)c(N(CCOC)C(=O)c2cc(C)cc(C)c2)c(=O)[nH]c1=O | 16.4
O=C(NCc1ccccc1)C1CCN(S(=O)(=O)N2CCCCCC2)CC1 | -11
CC(=NC1CC1)c1c(-c2ccccc2)[nH]n(-c2nc3ccccc3s2)c1=O | 9.63
CS(=O)(=O)N1CCc2cc(NC(=O)c3ccc(Cl)cc3Cl)ccc21 | 1.5
CC(=O)Nc1ccc(NC(=O)c2cc(S(=O)(=O)N3CCCCC3)ccc2C)cc1 | 5.45
O=C(Nc1ccc(C(=O)N2CCCCC2)cc1)c1ccc([N+](=O)[O-])cc1 | -1.34
Cn1nccc1C(=O)N1CCOCC1 | 5.59

SMILES | hERG current change (%, negative = inhibition) at 10uM [%]
COc1ccc(/C=N/NC(=O)c2ccccc2F)cc1CN1CCN(c2ccc(F)cc2)CC1 | -76.2
COc1ccc(Cc2nnc(SCC(=O)NCc3ccco3)o2)cc1 | 8.75
CCCCNC(=O)[C@H]1C[C@H]1[C@@H](O)[C@H](CO)NC(=O)[C@H](COCc1ccccc1)NC(=O)OC(C)(C)C | 21.5
CCCCn1c(SCC(=O)NNC(=O)c2ccco2)nnc1-c1ccco1 | 4
CCOc1ccc(CCNC(=O)COC(=O)C2CC2)cc1OCC | 3.41
O=C(c1cccc(S(=O)(=O)N2CCOCC2)c1)N1CCN(S(=O)(=O)c2cccs2)CC1 | 5.04
COc1ccc2nc(C)cc(Nc3ccc(N4CCOCC4)cc3)c2c1.Cl | -60.9
CCC(=O)N(CCc1ccc(OC)c(OC)c1)Cc1cc2ccc(C)cc2n2nnnc12 | -76.8
CC(=O)c1nn(-c2cccc(Br)c2)cc1C(=O)c1ccc(Br)cc1 | 12.7
Cl.c1ccc(COc2ccccc2CNC23CC4CC(CC(C4)C2)C3)cc1 | -83.6
O=[N+]([O-])c1ccc(Nc2nc(NCCO)nc(N3CCCC3)n2)cc1 | -58.3
CC1CCCN(C(=O)CSc2nnc3n(C4CCCC4)c(=O)c4ccccc4n23)C1 (centres unmarked) | -62.7
CC(C)OC(=O)c1ccc(NC(=O)Cn2c(-c3nonc3N)nc3ccccc32)cc1 | 18.4
COc1ccccc1CNC(=O)Cn1c(=O)oc2cc(Cl)ccc21 | 0.41
CC(=O)NC(Cc1ccc(F)c(F)c1)C(=O)NC1CCN(C(=O)c2ccc(C)cc2)CC1 (centres unmarked) | -12.9
O=C(OCC(=O)N1CCN(C(=O)c2ccco2)CC1)c1cc(S(=O)(=O)Nc2ccc(Cl)cc2)ccc1O | -64.6
CN1CCC(=NNC(=O)c2ccc(N(Cc3ccc(Cl)cc3)S(C)(=O)=O)cc2)CC1 | -38
O=C1CC2(CCN(C(=O)c3ccc(Br)cc3)CC2)Oc2ccccc21 | -73.5
CCn1c(CSCc2ccc(C)cc2)nnc1SCC(=O)N1CCN(c2ccccc2)CC1 | -45.4
CCOc1ccc(OCCC(=O)NNC(=O)c2nn(C)c(=O)c3ccccc23)cc1 | -13.1
COc1cnn(-c2ccc([N+](=O)[O-])cc2)c(=O)c1Cl | -2.52
O=C(c1cc(COc2ccc(F)cc2Cl)on1)N1CC[C@@H]2CCCC[C@H]2C1 | 12.6
CN(C)C(=O)CSc1nnc([C@H](Cc2ccccc2)NC(=O)OC(C)(C)C)o1 | 5.98

SMILES | hERG current change (%, negative = inhibition) at 10uM [%]
c1ccc(CN2CCC(Nc3nc(-c4ccccc4)nc4ccccc34)CC2)cc1 | -20.5
NC(=O)COC(=O)CC(NC(N)=O)c1ccc(Cl)cc1 (centres unmarked) | 17.6
CCN1CC2([N+](=O)[O-])CC=C(Cl)C([N+](=O)[O-])(C1)C2 (centres unmarked) | 13.9
Cc1ccc(Cn2ccnc2C(=O)Nc2ccccc2)cc1 | 6.59
O=C(NCC1CCCN(C(=O)CN2CCCCC2)C1)c1ccccc1Cl (centres unmarked) | 13
N=c1c(S(=O)(=O)c2ccc(Cl)cc2)cc2c(=O)n3ccccc3nc2n1Cc1ccco1 | 13.1
Cc1cccc(NC(=O)C(=O)C2C(=O)Nc3ccccc32)c1 (centres unmarked) | 4.05
CCOc1ccc2nc(N3CCOCC3)nc(C)c2c1 | 3.2
COc1ccc(-c2csc(-c3cccs3)n2)c(OC)c1 | 15.8
CN1CCN(CCOc2ccc(-c3ccccc3)cc2)CC1.Cl | -56.3
CCOc1ccc(S(=O)(=O)N(C)CC(=O)NCc2ccccn2)cc1Cl | -27.8
Cc1ccc(S(=O)(=O)N/N=C/c2ccc(C(=O)O)cc2)cc1 | 15.2
Cc1ccc(S(=O)(=O)Nc2c(C)n(C)n(-c3ccccc3)c2=O)cc1 | 9.73
N#Cc1ccc(OCC(O)CN2CCN(C(c3ccccc3)c3ccccc3)CC2)cc1 (centres unmarked) | -72.1
COC(=O)C(C)N(c1ccc(C)cc1)S(=O)(=O)c1c(C)[nH]c(=O)[nH]c1=O (centres unmarked) | 1.72
CN(C)c1nc(N)ncc1-c1ccc(Oc2ccccc2)cc1 | 18
COC(=O)c1ccc(C(=O)OC)c(NC(=S)N2CCN(C)CC2)c1 | 20.4
CCOC(=O)N1CCN(C(=O)COC(=O)C2CCN(S(=O)(=O)c3ccc(C)c(C)c3)CC2)CC1 | -62.1
COc1cnn(-c2cc(Oc3ccc(C)cc3)ncn2)c(=O)c1Cl | 2.74
CN(c1cccc(Cl)c1)S(=O)(=O)c1cccc(C(=O)NN2CCOCC2)c1 | -14.1
COc1ccccc1NC(=O)c1ccc(C)c(S(=O)(=O)N2CCCCC2)c1 | -8.22
CCN1C(=O)N(c2ccc(Cl)cc2)C(C)=CC1(C)C | 6.6
OCCCCO | 13.7

SMILES | hERG current change (%, negative = inhibition) at 10uM [%]
O=C(O)CCSc1nnc(-c2cccnc2)n1-c1ccccc1 | 11.2
Cc1ccc(OCC(=O)N(C)Cc2ccccc2)c([N+](=O)[O-])n1 | 3.95
O=C(N/N=C/c1ccco1)c1cc(-c2ccccc2)nc2ccccc12 | 2.45
COc1ccccc1C(=O)NCCC(=O)OCC(=O)Nc1ccc(S(N)(=O)=O)cc1 | -2.51
C=CCCC(=O)Nc1nc(C)c(-c2csc(Nc3ccccc3OC)n2)s1 | 3.6
CCOCCN1CCN(C2c3ccccc3CSc3ccccc32)CC1.O=C(O)C(=O)O (centres unmarked) | -30.3
CCOC(=O)c1c(C)n(C)c2cc(Br)c(OC)cc12 | 15.6
CC(C)CN1CCN(Cc2nc(C(C)C)cs2)CC1CCO (centres unmarked) | 1.27
CCCc1ccc(C2=Nn3c(nnc3C(C)C)SC2)cc1 | -6.25
O=C(CSc1oc(-c2ccco2)nc1S(=O)(=O)c1ccc(Cl)cc1)NCC1CCCO1 (centres unmarked) | -41.3
S=C(NC1CCCCC1)NC1CC2CCC(C1)N2Cc1ccccc1 (centres unmarked) | -33.4
O=C(CCc1nnc2ccc(NCc3ccco3)nn12)Nc1ccc(F)cc1 | -9.82
COc1ccc(-c2c(C)nn3c(N4CCCCCC4)cc(C)nc23)cc1OC | 7.94
O=C(O)CCCC(=O)N1CCN(c2nc(-c3ccccc3)c3ccccc3n2)CC1 | 1.86
CC[n+]1c(/C=C/N(C)c2ccccc2)n(-c2ccccc2)c2ccc(-c3nc4ccccc4s3)cc21.[I-] | -81.1
COCCN(C(=O)CCCC(=O)Nc1ccccn1)C(C(=O)NC1CCCCC1)c1ccc(C)cc1 (centres unmarked) | -17.7
COc1ccc(CNS(=O)(=O)c2c(C)[nH]c(C)c2C(=O)N2CCCC2)cc1 | 17.6
Cc1ccc(OCC(=O)N2CCN(C(=O)c3ccc([N+](=O)[O-])cc3)CC2)cc1 | -83.4
C[C@H](NC(=O)c1ccccc1Cl)C(=O)OCC(=O)N1CCN(c2ccccc2)CC1 | -9.59
COc1ccc(C)cc1NC(=O)C(NCC1CCCO1)c1ccccc1 (centres unmarked) | -51.4
